# In PubChem BioAssay:
# Values joined by “and” are separate entries in the source; they are usually repeats but may differ in a detail not shown here. Equal entries are not always repeated. Active and inactive are the calls of the source.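 The calls were made as follows, unless noted: active = thallium flux through the channel raised or lowered by more than 3 SD from vehicle-only wells, actives on both sides; inactive = the rest.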
# Assays:
# [1] = blockers of polyQ-driven CASP3 activation – cell-based (AID 1583); details: polyglutamine-induced caspase-3 activation, cell assay; stronger effect = higher value;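 tested at 10 µM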
# [2] = yeast 75Q aggregation reduction – 75Q-TubU reporter (AID 1593); details: Yeast 75Q polyglutamine aggregation reporter
# [3] = blockers of cytochrome c efflux from mitochondria – biochemical, purified mitochondria (AID 1603); details: stronger effect = lower value;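 also: mouse liver mitochondria challenged with calcium chloride; signal normalized to the plate average as 100%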
# [4] = polyglutamine aggregate formation blockers (AID 1604); details: polyglutamine-induced protein aggregation inhibition assay; stronger effect = higher value; tested at 2.5 µM
# [5] = glutamate transport activators, MN-1 cells, MN-1 cell line (AID 1612); details: MN-1 motor neuron cells, stronger effect = higher value;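 also: tested at 1 µM final; 0% = mean of DMSO vehicle wells on each plate; positive means more glutamate uptake than control and negative means less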
# [6] = signal quenchers or enhancers, Cy5 substrate/SSB – biochemical, NIH Clinical Collection, E. coli SSB, artefact control for HCV NS3 helicase inhibitor project (AID 743268; call rule not given here); details: Cy5-oligo bound E. coli SSB, fluorescence interference
# [7] = system: Hepatitis C virus NS3 helicase; test: blockers of NS3h binding to DNA – biochemical, fluorescence polarization, NIH Clinical Collection, primary screen (AID 743270; call rule not given here); details: NS3 helicase binding to Cy5-dT15 DNA, stronger effect = higher value, concentration not given here
# [8] = molecular target: Single-stranded DNA-binding protein (Escherichia coli (strain K12)) (UniProt P0AGE0); test: SSB-ssDNA binding inhibitors – biochemical, fluorescence polarization, NIH Clinical Collection, counter-screen for HCV NS3 helicase inhibitor project (AID 743271; in the data active = inhibition above about 28%); details: E. coli SSB-DNA binding, stronger effect = higher value, concentration not given here
# [9] = compounds distorting NS3 helicase fluorescence signal – biochemical, NIH Clinical Collection, artefact control for HCV NS3 helicase inhibitor project (AID 743272; call rule not given here;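 also: HCV NS3 helicase with a Cy5 labelled single stranded DNA probe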); details: fluorescence interference counterscreen, HCV NS3 helicase assay; stronger effect = lower value
# [10] = system: F380Y/beta4; test: BK channel mutant inhibitors and activators – cell-based, U2OS BacMam, thallium flux, beta subunits, selectivity assay, profiling panel (AID 1259406); details: U2OS BacMam BK variants, at 30 µM;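 also: initial slope of Thallos dye fluorescence rise after thallium is added; log ratio against the mean of 0.3% DMSO vehicle wells on the same plate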
# [11] = molecular target: Calcium-activated potassium channel subunit alpha-1 (Homo sapiens) + Leucine-rich repeat-containing protein 26 (Homo sapiens) (UniProt Q12791+Q2I0M4); test: as above; details: U2OS BacMam BK variants, F380Y/Slo1WT/gamma1, at 30 µM
# [12] = system: R275C; test: as above; details: U2OS BacMam BK variants, at 30 µM
# [13] = system: R275C/beta1; test: as above; details: U2OS BacMam BK variants, at 30 µM
# [14] = system: R275C/beta2Delta; test: as above; details: U2OS BacMam BK variants, at 30 µM
# [15] = system: R275C/beta4; test: as above; details: U2OS BacMam BK variants, at 30 µM
# [16] = system: R275C/Slo1WT/beta2; test: as above; details: U2OS BacMam BK variants, at 30 µM
# [17] = galactose survival enhancers in mitochondrial complex I cybrids – cell-based, galactose medium, ATP luminescence, primary screen (AID 1645843;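 active = z-score of at least 1.8 in each of two replicates, scored against plate mean and spread of sample wells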;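 also: positive z means more ATP and so rescue of galactose-driven cybrid death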); details: complex I mutant cybrid cells, 72 h, stronger effect = higher value
# [18] = growth inhibition, single agent or in combination, cell-based, chromothripsis tumors, cisplatin or BGB combos (AID 1671449; in the data active = inhibition above about 80%;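 also: cells exposed for 96 hours; 0% = vehicle DMSO and 100% = killing by high DMSO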); details: LFS_MB_P medulloblastoma cells
# [19] = growth inhibition, single agent and combos, cell-based, chromothripsis tumors, cisplatin or BGB combos (AID 1671450; in the data active = inhibition above about 80%;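 also: cells exposed to compound for four days; 0% = vehicle DMSO and 100% = cell killing by high DMSO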); details: HDN33 neuroblastoma cells, stronger effect = higher value
# [20] = growth inhibition, single agents and combos, HTB85, cell-based, BGB or cisplatin IC20 combos, synergistic combos for chromothripsis tumors (AID 1671453; in the data active = inhibition above about 80%;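 also: cells exposed for 96 hours before readout; 0% = vehicle DMSO and 100% = high DMSO killing control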); details: HTB85 osteosarcoma cells, drug combinations, stronger effect = higher value
# [21] = at 0.5 µM, stronger effect = higher value
# [22] = measured here: combination with BGB IC20, at 0.005 µM
# [23] = measured here: combination with BGB IC40, at 0.005 µM
# [24] = measured here: combination with BGB IC40, at 0.05 µM
# [25] = measured here: combination with cisplatin, at 0.5 µM, stronger effect = higher value
# [26] = measured here: combination with cisplatin, at 5 µM, stronger effect = higher value
# [27] = measured here: with BGB IC20 combination, at 0.5 µM
# [28] = measured here: with cisplatin IC20 combination, at 0.5 µM
# [29] = measured here: with BGB IC20, at 0.5 µM
# [30] = measured here: with BGB IC20, at 5 µM
# [31] = measured here: with cisplatin IC20, at 0.5 µM
# [32] = measured here: with cisplatin IC20, at 5 µM
# Calcium-activated potassium channel subunit alpha-1 (Homo sapiens) + Leucine-rich repeat-containing protein 26 (Homo sapiens), sequence (Q2I0M4 whole entry, looked up, one chain of several): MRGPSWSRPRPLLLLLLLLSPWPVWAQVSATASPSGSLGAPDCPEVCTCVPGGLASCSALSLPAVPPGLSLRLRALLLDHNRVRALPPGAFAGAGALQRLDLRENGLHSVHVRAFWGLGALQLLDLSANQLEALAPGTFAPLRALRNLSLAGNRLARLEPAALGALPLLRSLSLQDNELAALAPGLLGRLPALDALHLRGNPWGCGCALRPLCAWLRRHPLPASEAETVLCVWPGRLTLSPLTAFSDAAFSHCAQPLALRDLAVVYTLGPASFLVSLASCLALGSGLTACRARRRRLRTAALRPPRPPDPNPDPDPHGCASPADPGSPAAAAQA
smiles,measurement,setting,value
COc1ccc(Cl)cc1C(=O)NCCc1ccc(S(=O)(=O)NC(=O)NC2CCCCC2)cc1,inhibition,[1],0.35%
same,score,[2],-0.18
same,cytochrome c release ratio,[3],1.09
same,inhibition of aggregation,[4],45%
same,glutamate uptake change,[5],34.4%
same,fluorescence ratio,[6],0.97 (inactive)
same,inhibition,[7],-2.27% (inactive)
same,inhibition,[8],1.05% (inactive)
same,fluorescence ratio,[9],0.97 (inactive)
same,log fold change Tl+ flux,[10],0.115 (active)
same,log fold change Tl+ flux,[11],0.0583 (inactive)
same,log fold change Tl+ flux,[12],0.027 (inactive)
same,log fold change Tl+ flux,[13],0.142 (active)
same,log fold change Tl+ flux,[14],0.0874 (inactive)
same,log fold change Tl+ flux,[15],0.162 (active)
same,log fold change Tl+ flux,[16],0.00644 (inactive)
CS(=O)(=O)OCCCCOS(C)(=O)=O,inhibition,[1],27.2%
same,score,[2],1.46
same,cytochrome c release ratio,[3],0.62
same,inhibition of aggregation,[4],54%
same,glutamate uptake change,[5],14.5%
same,fluorescence ratio,[6],1.02 (inactive)
same,inhibition,[7],-12.3% (inactive)
same,inhibition,[8],-0.48% (inactive)
same,fluorescence ratio,[9],0.92 (inactive)
same,z-score,[17],0.925 (inactive)
same,inhibition,[18]; [21],-1.82% (inactive) and -6.92% (inactive)
same,inhibition,[18]; [22],-22.1% and -20.3%
same,inhibition,[18]; [23],-24.6% and 29.3%
same,inhibition,[18]; [24],-40.6% and 3.42%
same,inhibition,[18]; [25],1.85% and -16.8%
same,inhibition,[18]; [26],-55.6% and 0.647%
same,inhibition,"[19]; BGB combo, at 5 µM",-31.6% and -3.19%
same,inhibition,[19]; at 0.5 µM,-10.4% (inactive) and -1.57% (inactive)
same,inhibition,"[19]; cisplatin combo, at 5 µM",-3.41% and -6.58%
same,inhibition,[19]; [27],-9.64% and 2.06%
same,inhibition,[19]; [28],-8.9% and -4.87%
same,inhibition,"[19]; single agent, at 5 µM",0.973% and 14.4%
same,inhibition,[20]; at 0.5 µM,-4.73% (inactive) and 3.45% (inactive)
same,inhibition,[20]; [29],-9.57% and -1.65%
same,inhibition,[20]; [30],-6.08% and 4.44%
same,inhibition,[20]; [31],-0.002% and 1.89%
same,inhibition,[20]; [32],-32.8% and 17%
same,inhibition,"[20]; single agent, at 5 µM",-0.247% and 3.08%
same,log fold change Tl+ flux,[10],0.00072 (inactive)
same,log fold change Tl+ flux,[11],-0.0136 (inactive)
same,log fold change Tl+ flux,[12],0.0198 (inactive)
same,log fold change Tl+ flux,[13],-0.0312 (inactive)
same,log fold change Tl+ flux,[14],0.0365 (inactive)
same,log fold change Tl+ flux,[15],-0.0126 (inactive)
same,log fold change Tl+ flux,[16],0.0135 (inactive)
S=c1nc[nH]c2nc[nH]c12,inhibition,[1],26.7%
same,score,[2],1.45
same,cytochrome c release ratio,[3],0.93
same,inhibition of aggregation,[4],66.2%
same,glutamate uptake change,[5],12.1%
same,fluorescence ratio,[6],1.03 (inactive)
same,inhibition,[7],-1.36% (inactive)
same,inhibition,[8],0.29% (inactive)
same,fluorescence ratio,[9],0.99 (inactive)
same,z-score,[17],2.91 (active)
same,inhibition,[18]; [21],-16.7% (inactive) and -25.3% (inactive) and -23.4% (inactive)
same,inhibition,[18]; [22],-9.64% and 14% and 16.4%
same,inhibition,[18]; [23],-23.4% and -1.54% and -20.6%
same,inhibition,[18]; [24],-13.7% and 4.76% and 13.1%
same,inhibition,[18]; [25],-46.7% and -35.2% and -28.2%
same,inhibition,[18]; [26],-18.6% and -9.9% and -19.4%
same,inhibition,"[19]; BGB combo, at 5 µM",6.4% and -7.61% and -1.61%
same,inhibition,[19]; at 0.5 µM,21.5% (inactive) and -7.1% (inactive) and 2.79% (inactive)
same,inhibition,"[19]; cisplatin combo, at 5 µM",17.2% and 3.9% and 15.7%
same,inhibition,[19]; [27],17.6% and -24.1% and -7.78%
same,inhibition,[19]; [28],11.8% and -15.2% and -7.14%
same,inhibition,"[19]; single agent, at 5 µM",55.5% and 46.9% and 55.8%
same,inhibition,[20]; at 0.5 µM,-18.6% (inactive) and -13.7% (inactive) and -28.1% (inactive)
same,inhibition,[20]; [29],-53.8% and -19.7% and -40.4%
same,inhibition,[20]; [30],-9.25% and -19% and -8.77%
same,inhibition,[20]; [31],-18.6% and -5.87% and -28%
same,inhibition,[20]; [32],-12.1% and 4.25% and -34.8%
same,inhibition,"[20]; single agent, at 5 µM",18.8% and -4.98% and -9.17%
same,log fold change Tl+ flux,[10],-0.00864 (inactive)
same,log fold change Tl+ flux,[11],-0.0406 (inactive)
same,log fold change Tl+ flux,[12],-0.0342 (inactive)
same,log fold change Tl+ flux,[13],0.0271 (inactive)
same,log fold change Tl+ flux,[14],-0.0376 (inactive)
same,log fold change Tl+ flux,[15],-0.0907 (inactive)
same,log fold change Tl+ flux,[16],0.0711 (inactive)
